Our source for the outcome values is the GenesisPotency data set.

Each structure is given as a SMILES string. Screen size: about 290,000 compounds; about 3,000 (1%) were called active. No stated cut-off is given here; in the data, active means inhibition mostly above about 36% (no sharp cut-off); inactive means mostly below about 34%. The full list was thinned out, with actives kept by preference.

The experiment deals with T1, Nucleotide-binding oligomerization domain-containing protein 1, Homo sapiens (UniProt Q9Y239).
T1 sequence (whole entry): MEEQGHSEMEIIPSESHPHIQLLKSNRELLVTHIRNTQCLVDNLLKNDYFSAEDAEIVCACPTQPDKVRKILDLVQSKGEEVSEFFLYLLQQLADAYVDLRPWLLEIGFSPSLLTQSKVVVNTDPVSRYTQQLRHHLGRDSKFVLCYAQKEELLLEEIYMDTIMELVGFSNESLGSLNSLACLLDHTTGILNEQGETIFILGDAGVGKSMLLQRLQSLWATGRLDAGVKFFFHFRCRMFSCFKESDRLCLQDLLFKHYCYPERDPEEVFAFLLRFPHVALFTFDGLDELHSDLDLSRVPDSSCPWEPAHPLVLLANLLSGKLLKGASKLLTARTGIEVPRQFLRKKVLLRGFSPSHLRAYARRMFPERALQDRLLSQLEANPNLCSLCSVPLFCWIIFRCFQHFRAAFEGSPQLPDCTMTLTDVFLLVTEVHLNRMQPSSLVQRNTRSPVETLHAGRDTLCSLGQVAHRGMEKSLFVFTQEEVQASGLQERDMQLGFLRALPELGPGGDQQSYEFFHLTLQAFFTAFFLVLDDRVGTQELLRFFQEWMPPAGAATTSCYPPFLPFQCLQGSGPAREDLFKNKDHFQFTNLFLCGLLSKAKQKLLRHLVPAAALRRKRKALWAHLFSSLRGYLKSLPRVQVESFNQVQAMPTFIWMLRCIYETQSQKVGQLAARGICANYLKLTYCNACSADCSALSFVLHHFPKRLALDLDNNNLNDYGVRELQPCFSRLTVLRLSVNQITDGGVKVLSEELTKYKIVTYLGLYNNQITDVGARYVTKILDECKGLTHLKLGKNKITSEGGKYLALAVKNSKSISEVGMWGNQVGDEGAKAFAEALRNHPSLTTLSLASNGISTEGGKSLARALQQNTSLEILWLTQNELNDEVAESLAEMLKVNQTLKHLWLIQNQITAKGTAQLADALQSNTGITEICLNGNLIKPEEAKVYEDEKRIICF
The experiment in a line: NOD1 signaling inhibitors, primary screen, cell-based, luminescence, uHTS (AID 1578).
For `CCOc1ccc(-c2c(C)n(-c3ccc(OCC)cc3)c3[n+]2CCCCC3)cc1.[O-][Cl+3]([O-])([O-])[O-]`, the call was active.
Turning to `CCCCCn1c(=O)c(C(=O)Nc2cnccn2)c(O)c2ccccc21`, the call was active.
As for `NC(=O)c1cn(C2OC(CO)C(O)C2O)c2ncnc(N)c12.O` (centres undefined), the entry is “active”.
As for `CCCCN=C[C@]12CCC(O)CC1(O)CCC1[C@@H]2CC[C@]2(C)[C@H](C3C=CC(=O)O3)CCC12O` (some centres undefined), the entry is “active”.
Under `COc1ccc(Oc2cc(NC(=O)c3nn(C)cc3[N+](=O)[O-])cc([N+](=O)[O-])c2)cc1` stands “active”.
On to `O=c1c2ccccc2nc(/C=C/c2ccc([N+](=O)[O-])o2)n1-c1ccc(O)cc1`, for which the call was active.
Under `Cc1nn(C(C)(C)C)c(C)c1/C=N/OC(=O)Nc1ccc(Cl)c(Cl)c1` stands “active”; under `Cc1nc2c(=O)n(C)c(=O)nc-2n(C)n1`, “active”; under `CC(C)CC(NC(=O)CCCNC(=O)CCC(=O)OC1O[C@H]2OC3(C)CC[C@H]4[C@H](C)CCC(C1C)C24OO3)C(=O)O` (some centres undefined), “active”.
Turning to `Cc1nn(C(C)(C)C)c(C)c1/C=N/OC(=O)Nc1ccc(Cl)cc1`, the molecule was classed as active.
Under `CCn1nc(-c2ccccc2)nc2c(=O)n(C)c(=O)nc1-2` stands “active”.
Under `COc1ccc(-c2cc(-c3ccccc3)[n+](C)c(-c3ccccc3)c2)cc1.[O-][Cl+3]([O-])([O-])[O-]` stands “active”.
As for `CC[C@@]1(O)C(=O)OCc2c1cc1n(c2=O)Cc2cc3ccccc3nc2-1`, the entry is “active”; as for `Cc1cccc(-n2c(/C=C/c3ccc([N+](=O)[O-])o3)nc3ccccc3c2=O)c1`, “active”.
As to `O=C(c1ccc(Cl)cc1)C1CCCN(Cc2cccc3ncccc23)C1` (centres undefined), the result was active.
Under `CCOc1ccc(-c2cc(C)[n+](CCN(CC)CC)c(-c3ccc(OCC)cc3)c2)cc1.[O-][Cl+3]([O-])([O-])[O-]` stands “active”.
Turning to `C=C1C(=O)O[C@@H]2C[C@@H](C)[C@@H]3C4OC4C(=O)[C@@]3(C)[C@@H](O)[C@H]12` (some centres undefined), the result was active.
Under `O=c1c2ccccc2nc(/C=C/c2ccccc2O)n1-c1ccccc1O` stands “active”; under `C[C@H]1CCC[C@@H](O)CCC/C=C/c2cc(O)cc(O)c2C(=O)O1`, “active”; under `CCCCCCn1c(=O)c(C(=O)Nc2cnccn2)c(O)c2ccccc21`, “active”.
In the case of `CC(C)(C)c1ccc(CSc2cnn(C(C)(C)C)c(=O)c2Cl)cc1`, the call was active.
On to `CCn1nc(/C=C/c2ccccc2)nc2c(=O)n(C)c(=O)nc1-2`, for which the call was active.
As for `CC(=O)OC[C@]12CCC(C)=C[C@H]1O[C@@H]1[C@H](O)[C@@H](OC(C)=O)[C@@]2(C)[C@]12CO2`, the entry is “active”.
On to `CC(C)[C@H]1C(=O)O[C@H](C(C)C)C(=O)N(C)[C@@H](C(C)C)C(=O)O[C@H](C(C)C)C(=O)N(C)[C@@H](C(C)C)C(=O)O[C@H](C(C)C)C(=O)N1C`, for which the call was active.
Under `CCC(C)NC(=O)CCC(=O)OC1O[C@H]2OC3(C)CC[C@H]4[C@H](C)CCC(C1C)C24OO3` (some centres undefined) stands “active”.
As for `CCC(C)C(NC(=O)CCCNC(=O)CCC(=O)OC1O[C@H]2OC3(C)CC[C@H]4[C@H](C)CCC(C1C)C24OO3)C(=O)O` (some centres undefined), the entry is “active”; as for `O=Cc1cn(Cc2cccc([N+](=O)[O-])c2)c2ccccc12`, “active”.
Under `CC(=O)c1c(C)n(C2CCCCC2)c2ccc(O)cc12` stands “active”.
Turning to `CC1=CC(=Cc2sc3ccccc3[n+]2C)C=C(C)O1.[O-][Cl+3]([O-])([O-])[O-]`, the result was active.
For the molecule `C[C@@H]1O[C@@H](O[C@H]2C[C@@H](O)[C@]3(CO)[C@H]4[C@H](O)C[C@]5(C)[C@@H](C6=CC(=O)OC6)CC[C@]5(O)[C@@H]4CC[C@]3(O)C2)[C@H](O)[C@H](O)[C@H]1O`, the molecule was called active.
As for `C=C1C(=O)O[C@H]2C[C@@H](C)[C@@H]3C=CC(=O)[C@@]3(C)C[C@H]12`, the entry is “active”.
Under `C[C@]12CCC3C(CCC4=CC(O)CC[C@@]43/C=N/O)C1(O)CCC2C1=CC(=O)OC1` (some centres undefined) stands “active”; under `C=C1C(=O)O[C@@H]2C[C@@H](C)[C@@H]3C=CC(=O)[C@@]3(C)[C@@H](OC(=O)CC(=O)O[C@H]3[C@@H]4C(=C)C(=O)O[C@@H]4C[C@@H](C)[C@@H]4C=CC(=O)[C@]43C)[C@H]12`, “active”; under `COc1ccc(-[n+]2c(-c3ccccc3)cc(-c3ccc(C)cc3)cc2-c2ccccc2)cc1.[O-][Cl+3]([O-])([O-])[O-]`, “active”.
